Laboratory results published in the supplement of paper PMC3414501.
Structures can show the parent of a compound that is named as a salt. A number with no mark means an inactive call.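 Rule for the calls: active = HIS4 sensitivity z-score above 5 vs DMSO controls; inactive = score 5 or below.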

system: S. cerevisiae NKY1551 his4x/his4B, sporulating; test: HIS4 meiotic recombination assay sensitivity score (z-score vs DMSO controls); higher = stronger inhibition of sporulation/recombination, active = hit call of the paper
Description: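 NIH Clinical Collection compounds were added 1:100 from stock (about 100 µM final) to S. cerevisiae. Growth: average doubling time (AvgG) over 24 h of BY4741 (wild-type) or AD1-9 (drug-efflux-pump deficient) in rich media. HIS4: the his4x/his4B heteroallelic recombination reporter strain (SK1) was sporulated 5 h with compound at 30°C, then colony density was read on -his plates after 48 h. Sensitivity score = (compound − mean of 8 DMSO controls)/SD of DMSO controls. Hit cutoffs are >2 for growth and >5 for sporulation.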

SMILES | HIS4 meiotic recombination assay sensitivity score
COCc1c(C(C)C)nc(C(C)C)c(/C=C/[C@@H](O)C[C@@H](O)CC(=O)O)c1-c1ccc(F)cc1 [Cerivastatin] (stock concentration (mM, diluted 1:100): 10) | 0.17
COc1ccc2c(c1)c(CC(=O)O)c(C)n2C(=O)c1ccc(Cl)cc1 [Indomethacin] (stock concentration (mM, diluted 1:100): 10.5) | 0.4
CN(C)CCN(Cc1ccccc1)c1ccccn1 [Tripelennamine hydrochloride] (stock concentration (mM, diluted 1:100): 10) | 8.14 (active)
Clc1ccc(CO/N=C(\Cn2ccnc2)c2ccc(Cl)cc2Cl)c(Cl)c1 [Oxiconazole nitrate] (stock concentration (mM, diluted 1:100): 10) | -3.02
O=C1CCc2ccc(OCCCCN3CCN(c4cccc(Cl)c4Cl)CC3)cc2N1 [Aripiprazole] (stock concentration (mM, diluted 1:100): 10) | -1.42
CCN(CC)C(=S)SSC(=S)N(CC)CC [Tetraethylthiuram disulfide] (stock concentration (mM, diluted 1:100): 10) | -2.95
NC(=O)OCC(COC(N)=O)c1ccccc1 [Felbamate] (stock concentration (mM, diluted 1:100): 14) | -0.45
O=C(c1ccccc1)c1ccc2n1CCC2C(=O)O (stereo not given) [Toradol] (stock concentration (mM, diluted 1:100): 6.8) | -1.15
O=C(O)CCc1nc(-c2ccccc2)c(-c2ccccc2)o1 [Oxaprozin] (stock concentration (mM, diluted 1:100): 10) | -0.23
COc1cc(C)nc(-n2nc(C)cc2OC)n1 [Mepirizole] (stock concentration (mM, diluted 1:100): 10) | -1.87
CC(=O)Nc1ccc(CC(=O)O)cc1 [Actarit] (stock concentration (mM, diluted 1:100): 10) | 0.62
CCCc1c(OCCCCc2nnn[nH]2)ccc(C(C)=O)c1O (stock concentration (mM, diluted 1:100): 10) | -2.23
O=c1ncc(F)c[nH]1 [5-Fluoro-2-Pyrimidone] (stock concentration (mM, diluted 1:100): 10) | -0.02
C[C@]12C[C@H](O)[C@H]3[C@@H](CCC4=CC(=O)CC[C@@]43C)[C@@H]1CC[C@@H]2C(=O)CO [Corticosterone] (stock concentration (mM, diluted 1:100): 10) | 1.37
O=C(O)/C=C/c1ccc(Cn2ccnc2)cc1 [Ozagrel hydrochloride] (stock concentration (mM, diluted 1:100): 8.6) | 0.54
O=[N+]([O-])c1cccc2cn[nH]c12 [7-Nitroindazole] (stock concentration (mM, diluted 1:100): 10) | -1.75
COc1cccc2c1C(=O)c1c(O)c3c(c(O)c1C2=O)C[C@@](O)(C(=O)CO)C[C@@H]3O[C@H]1C[C@H](N)[C@@H](O)[C@H](C)O1 [Epirubicin hydrochloride] (stock concentration (mM, diluted 1:100): 9.4) | -1.39
Cc1cccc(C)c1NC(=O)C(C)N (stereo not given) [Tocainide] (stock concentration (mM, diluted 1:100): 10) | 0.7
Cc1cccc(Nc2ccncc2S(=O)(=O)NC(=O)NC(C)C)c1 [Torasemide] (stock concentration (mM, diluted 1:100): 9.9) | 0.74
O=C1C(c2c(O)[nH]c3ccccc23)=Nc2ccccc21 [Indarubicin] (stock concentration (mM, diluted 1:100): 10) | -1.36

SMILES | HIS4 meiotic recombination assay sensitivity score
CC(C)[C@H]1CC[C@H](C(=O)N[C@H](Cc2ccccc2)C(=O)O)CC1 [Nateglinide] (stock concentration (mM, diluted 1:100): 10) | -0.37
OCc1cc(C(O)CNCCCCCCOCCCCc2ccccc2)ccc1O (stereo not given) [Salmeterol] (stock concentration (mM, diluted 1:100): 10) | 0.79
C#C[C@]1(O)CC[C@H]2[C@@H]3CCc4cc(O)ccc4[C@H]3CC[C@@]21C [Ethynylestradiol] (stock concentration (mM, diluted 1:100): 10) | -1.32
CC[C@@H]1C(=O)OC[C@@H]1Cc1cncn1C [Pilocarpine hydrochloride] (stock concentration (mM, diluted 1:100): 10) | -0.54
CC(C)(C)C(O)/C=C/c1ccc2c(c1)OCO2 (stereo not given) [Stiripentol] (stock concentration (mM, diluted 1:100): 10) | 1.81
Cc1cn([C@H]2C=C[C@@H](CO)O2)c(=O)[nH]c1=O [Stavudine] (stock concentration (mM, diluted 1:100): 10) | -1.75
CCc1nn(CCCN2CCN(c3cccc(Cl)c3)CC2)c(=O)n1CCOc1ccccc1 [Nefazodone] (stock concentration (mM, diluted 1:100): 9.3) | 3
Nc1ccn([C@@H]2O[C@H](CO)[C@@H](O)[C@@H]2O)c(=O)n1 [Cytarabine] (stock concentration (mM, diluted 1:100): 10) | -0.49
Cc1c(O)c(=O)ccn1C [Deferiprone] (stock concentration (mM, diluted 1:100): 10) | -0.12
C[N+]1(C)CCC(OC(=O)C(O)(c2ccccc2)C2CCCC2)C1 (stereo not given) [Glycopyrrolate] (stock concentration (mM, diluted 1:100): 10) | -0.65
N[C@@H](C(=O)N[C@@H]1C(=O)N2C(C(=O)O)=C(CSc3cn[nH]n3)CS[C@H]12)c1ccc(O)cc1 [Seapuron] (stock concentration (mM, diluted 1:100): 8.6) | 0.57
COc1cc2nc(N(C)CCCNC(=O)C3CCCO3)nc(N)c2cc1OC (stereo not given) [Alfuzosin] (stock concentration (mM, diluted 1:100): 10) | -0.29
COCCOC(=O)C1=C(C)NC(C)=C(C(=O)OC(C)C)C1c1cccc([N+](=O)[O-])c1 (stereo not given) [Nimodipine] (stock concentration (mM, diluted 1:100): 10) | 4.27
CC(C)(C#N)c1cc(Cn2cncn2)cc(C(C)(C)C#N)c1 [Anastrozole] (stock concentration (mM, diluted 1:100): 10) | 0.04
CCCN[C@H]1CCc2nc(N)sc2C1 [Pramipexole hydrochloride] (stock concentration (mM, diluted 1:100): 7.1) | -0.03
C[C@@H](c1ncncc1F)[C@](O)(Cn1cncn1)c1ccc(F)cc1F [Voriconazole] (stock concentration (mM, diluted 1:100): 9.9) | 0.14
C=C1/C(=C\C=C2/CCC[C@]3(C)[C@@H]([C@H](C)CCCC(C)(C)O)CC[C@@H]23)C[C@@H](O)C[C@@H]1O [Calcitriol] (stock concentration (mM, diluted 1:100): 10) | 2.18
O=C1Nc2ccc(Cl)cc2[C@@](C#CC2CC2)(C(F)(F)F)O1 [Efavirenz] (stock concentration (mM, diluted 1:100): 10.1) | -0.43
CCCc1nc2c(C)cc(-c3nc4ccccc4n3C)cc2n1Cc1ccc(-c2ccccc2C(=O)O)cc1 [Telmisartan] (stock concentration (mM, diluted 1:100): 10) | -1.16
Cc1nccn1CC1CCc2c(c3ccccc3n2C)C1=O (stereo not given) [Ondansetron hcl] (stock concentration (mM, diluted 1:100): 8.9) | -0.73
